This is an account of results in PubChem BioAssay (Tox21).

Test [1] is described as follows: qHTS assay to identify small molecule antagonists of the estrogen related receptor (ERR) signaling pathway from Tox21 library - cell viability counter screen (AID 1224834). Note: nearly all actives have a fitted effect of over 30% in size. The gist of the method: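 Viability readout (CellTiter-Fluor fluorescence, 30 min at 37 C) multiplexed with the ERR assay; cells treated 17.5 h at 37 C with compounds delivered in DMSO.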
(qHTS replaces the single test concentration by a dilution series.)

Test [2] has as its target Luciferin 4-monooxygenase (Photinus pyralis) (UniProt P08659). As to the kind of experiment: qHTS assay to identify small molecule inhibitors of firefly luciferase (AID 1224835). Note: nearly all actives have a fitted effect of over 25% in size. The gist of the method:
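Biochemical qHTS: compounds run as interplate titrations against purified firefly enzyme, with D-luciferin and ATP each at its KM concentration. Light output recorded by CCD imaging.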

Test [3] is described as follows: qHTS assay to identify small molecule agonists of the constitutive androstane receptor (CAR) signaling pathway - cell viability counter screen (AID 1224836). Note: nearly all actives have a fitted effect of over 45% in size. The gist of the method:
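HepG2-CYP2B6-hCAR, 2500 cells/well, 4 h pre-incubation; cpd 15 conc + PK11195 0.75 uM final; 23 h, 37 C/5% CO2; CellTiter-Fluor, fluorescence.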

Test [4] can be described thus: qHTS assay to identify small molecule antagonists of the constitutive androstane receptor (CAR) signaling pathway - cell viability counter screen (AID 1224837). Note: nearly all actives have a fitted effect of over 45% in size. The gist of the method: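 Fluorescence from CellTiter-Fluor served as the viability signal. Human hepatoma HepG2 cells stably bearing hCAR and CYP2B6-2.2kb received compound plus CITCO (50 nM final) for 23 hr.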

Test [5] addresses Nuclear receptor subfamily 1 group I member 3 (Homo sapiens) (UniProt Q14994). Nature of the test: qHTS assay to identify small molecule antagonists of the constitutive androstane receptor (CAR) signaling pathway (AID 1224838).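 Note: HepG2 cells stably expressing hCAR with CYP2B6 luciferase reporter stimulated by CITCO; nearly all actives have a fitted effect of over 40% in size.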 The essentials:
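Quantitative HTS in double-stable HepG2-CYP2B6-hCAR cells. After 4 h plating, cells get compound (15 concentrations) and CITCO at 50 nM final, incubate 24 h at 37 C, then ONE-Glo luminescence is read.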

Test [6] shares this target. Nature of the test: qHTS assay to identify small molecule agonists of the constitutive androstane receptor (CAR) signaling pathway (AID 1224839).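 Note: HepG2 cells stably carrying human CAR and a CYP2B6 luciferase reporter; nearly all actives have a fitted effect of over 15% in size.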 The essentials: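 HepG2-CYP2B6-hCAR cells, 2500/well, 4 h pre-incubation; compounds 15 conc.; PK11195 0.75 uM final; 24 h, 37 C/5% CO2; ONE-Glo luciferase read.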
Test [7] is described as follows: qHTS assay to identify small molecule antagonists of the estrogen related receptor signaling pathway with the pleiotropic PPARgamma coactivator (PGC) from Tox21 10K library - cell viability counter screen (AID 1224840; active = well fitted cell-killing curve with a large enough effect in the repeat runs, not every such curve was filed as active; note: nearly all actives have a fitted effect of over 40% in size). The gist of the method:
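Compounds in DMSO, alongside positive and negative controls, were pinned onto PGC/ERR cells (2,000 per well). Exposure lasted 17.5 hours at 37 C, followed by a 30-minute CellTiter-Fluor incubation and fluorescence reading.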

Test [8] in a line: qHTS assay to identify small molecule antagonists of the estrogen related receptor signaling pathway with the pleiotropic PPARgamma coactivator (PGC) from Tox21 10K library (AID 1224841; call rule not given here; note: actives are mostly falling curves and most rising ones were filed inactive; nearly all actives have a fitted effect of over 50% in size). The essentials:
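Compound exposure ran 18 hours at 37 C in PGC/ERR cells (2,000/well) that had first rested 6 hours in a 37 C/5% CO2 incubator. Luciferase activity was then detected with One-Glo after a 30-minute room-temperature step.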

Test [9] in a line: qHTS assay to identify small molecule agonists of the estrogen related receptor signaling pathway with the pleiotropic PPARgamma coactivator (PGC) from Tox21 10K library (AID 1224842). Note: nearly all actives have a fitted effect of over 15% in size. The gist of the method: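 PGC/ERR reporter cell line, 2,000 cells per well, incubated 6 h at 37 C before 23 nL compound in DMSO was added. After 18 h at 37 C, One-Glo luminescence read following 30 min at room temperature.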

Test [10] addresses Thyrotropin receptor (Homo sapiens) (UniProt P16473). As to the kind of experiment: qHTS assay to identify small molecule agonists of the thyroid stimulating hormone receptor (TSHR) signaling pathway (AID 1224843; calls by dose curve; note: nearly all actives have a fitted effect of over 45% in size; note: potency is the fitted concentration of half-maximal effect). The essentials:
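Steps: seed 800 TSHR-HEK293 cells per well; add test compound and hold 30 min at ambient temperature; dispense cAMP-d2 then anti-cAMP cryptate; incubate 1 h at ambient; measure fluorescence intensity.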

The nature of test [11]: qHTS assay to identify small molecule agonists of the hypoxia (HIF-1) signaling pathway - cell viability counter screen (AID 1224844; calls by dose curve; note: nearly all actives have a fitted effect of over 50% in size; note: potency is the fitted concentration of half-maximal effect). The essentials: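 Luminescent ATP content (CellTiter-Glo, 30 min, room temperature) served as the viability measure in HRE-bla ME-180 cells exposed to compounds for 17 hrs in low-serum medium (0.5% dialyzed FBS).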
The nature of test [12]: qHTS assay to identify small molecule agonists of H2AX (AID 1224845; active = well fitted activation curve with a large enough effect in the signal ratio in the repeat runs, not every such curve was filed as active; the % refers to the signal ratio). The gist of the method: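 Wild-type CHO-K1 cells, plated overnight, exposed 3hr at 37C to 15 concentrations (0.76% DMSO final). Lysed, then HTRF anti-pH2AX (S139) cryptate and anti-H2AX-d2 antibodies, 24 hr room temperature; 665/620 nm emission read.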
Test [13] in a line: qHTS assay to identify small molecule agonists of the hypoxia (HIF-1) signaling pathway (AID 1224846; active = well fitted activation curve with a large enough effect in the signal ratio in the repeat runs, not every such curve was filed as active; the % refers to the signal ratio). The gist of the method:
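Measured by blue/green FRET after loading CCF4-AM: beta-lactamase expressed from a hypoxia response element in ME-180 cells. Test agents were delivered in DMSO and left 17 hrs; cells had been plated 5 hrs earlier in low-serum (0.5% dialyzed FBS) medium.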

Test [14] is described as follows: qHTS assay to identify small molecule agonists of H2AX - cell viability counter screen (AID 1224847; calls by dose curve; note: top concentration of the series differs between compounds; nearly all actives have a fitted effect of over 30% in size). The essentials: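 Cells plated first: CHO-K1, 1000 per well in 10% FBS medium, incubated overnight at 37C. Then 15-point compound titration added (final DMSO 0.76%) for 3 hr. Finally CellTiter-Glo added and luminescence read.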
Test [15] is described as follows: qHTS assay to identify small molecule agonists of the estrogen related receptor (ERR) signaling pathway from Tox21 library (AID 1224849; calls by dose curve; note: nearly all actives have a fitted effect of over 15% in size). Conditions: ERR reporter cell line, ONE-Glo luciferase, 18 h; at 92.4 µM (top of the series) unless noted. The essentials: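 We plated ERR reporter cells, waited 6 h, added compounds in DMSO by pin tool and incubated them 18 h at 37 C. ONE-Glo was then added and luminescence read after 30 min.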

Test [16] in a line: qHTS RealTime-Glo MT Cell Viability Assay in HepG2 cells - 24 hour (AID 1224867). Note: nearly all actives have a fitted effect of over 50% in size. The essentials: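 HepG2 suspension premixed with RealTime-Glo reagents is plated at 600 cells per well and left 5 h at 37 C/5% CO2. Compounds in DMSO then go in, and bioluminescence reflecting viable cell number is recorded over 40 h.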
The nature of test [17]: A CellTox Green Cytotoxicity Assay to monitor cytotoxicity in HEK293 cells - 0 hour (AID 1224869). Note: nearly all actives have a fitted effect of over 50% in size. The gist of the method:
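Each value comes from one timepoint of a single continuous run in which HEK293 cells with CellTox Green were exposed to compound for up to 40 h at 37 C, dye fluorescence rising with cell death.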

Test [18] is described as follows: qHTS RealTime-Glo MT Cell Viability Assay in HepG2 cells - 40 hour (AID 1224870). Note: nearly all actives have a fitted effect of over 50% in size. The gist of the method:
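HepG2 cells (600/well) mixed with RealTime-Glo MT reagent, settled 5 h at 37 C/5% CO2 before compound addition. Nonlytic NanoLuc luminescence from viable-cell prosubstrate reduction read repeatedly during 40 h treatment at 37 C.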

Test [19] in a line: qHTS RealTime-Glo MT Cell Viability Assay in HEK293 cells - 32 hour (AID 1224868). Note: nearly all actives have a fitted effect of over 50% in size. Note: potency is the fitted concentration of half-maximal effect. The essentials:
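Reads taken at 0, 8, 16, 24, 32 and 40 h from the same wells. HEK293 cells (600/well) carried RealTime-Glo reagents from seeding, with compound added after a 5 h settle at 37 C.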

The nature of test [20]: qHTS assay to identify small molecule antagonists of the estrogen related receptor (ERR) signaling pathway from Tox21 library (AID 1224848). Note: nearly all actives have a fitted effect of over 50% in size. The essentials:
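Luminescent reporter read-out (ONE-Glo) from NTP's ERR cell line after 18 h treatment at 37 C with DMSO-dissolved Tox21 compounds; cells pre-plated 6 h beforehand at 2,000 per well.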

Unmarked numbers belong to inactive results. Results filed as inconclusive are left out. Active and inactive are the calls of the source. Unless noted, calls come from the whole dose curve; as a rule, active = well fitted curve in the direction sought with a large enough effect in the repeat runs; inconclusive = weak or mixed curves; inactive = no such curve, though single readings can be large; an effect the other way counts as inactive or inconclusive.
% is set by controls: 0 for no effect and ±100 for the full control effect.

Chain of Luciferin 4-monooxygenase (Photinus pyralis) (P08659 whole entry, looked up): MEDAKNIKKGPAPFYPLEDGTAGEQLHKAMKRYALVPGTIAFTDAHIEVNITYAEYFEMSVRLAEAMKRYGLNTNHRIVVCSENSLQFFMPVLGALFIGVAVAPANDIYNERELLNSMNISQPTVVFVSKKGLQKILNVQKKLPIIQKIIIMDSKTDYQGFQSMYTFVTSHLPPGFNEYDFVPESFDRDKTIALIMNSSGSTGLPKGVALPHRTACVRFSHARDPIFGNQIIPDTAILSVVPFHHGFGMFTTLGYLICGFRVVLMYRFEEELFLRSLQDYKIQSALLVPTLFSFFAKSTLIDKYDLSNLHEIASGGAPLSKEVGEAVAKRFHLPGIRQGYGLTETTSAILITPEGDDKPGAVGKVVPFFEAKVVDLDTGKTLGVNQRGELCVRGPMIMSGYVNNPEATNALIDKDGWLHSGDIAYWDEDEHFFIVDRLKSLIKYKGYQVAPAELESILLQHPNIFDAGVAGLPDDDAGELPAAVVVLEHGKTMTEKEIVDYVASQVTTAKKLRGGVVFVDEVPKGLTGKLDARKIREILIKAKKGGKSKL
Chain of Thyrotropin receptor (Homo sapiens) (P16473 whole entry, looked up): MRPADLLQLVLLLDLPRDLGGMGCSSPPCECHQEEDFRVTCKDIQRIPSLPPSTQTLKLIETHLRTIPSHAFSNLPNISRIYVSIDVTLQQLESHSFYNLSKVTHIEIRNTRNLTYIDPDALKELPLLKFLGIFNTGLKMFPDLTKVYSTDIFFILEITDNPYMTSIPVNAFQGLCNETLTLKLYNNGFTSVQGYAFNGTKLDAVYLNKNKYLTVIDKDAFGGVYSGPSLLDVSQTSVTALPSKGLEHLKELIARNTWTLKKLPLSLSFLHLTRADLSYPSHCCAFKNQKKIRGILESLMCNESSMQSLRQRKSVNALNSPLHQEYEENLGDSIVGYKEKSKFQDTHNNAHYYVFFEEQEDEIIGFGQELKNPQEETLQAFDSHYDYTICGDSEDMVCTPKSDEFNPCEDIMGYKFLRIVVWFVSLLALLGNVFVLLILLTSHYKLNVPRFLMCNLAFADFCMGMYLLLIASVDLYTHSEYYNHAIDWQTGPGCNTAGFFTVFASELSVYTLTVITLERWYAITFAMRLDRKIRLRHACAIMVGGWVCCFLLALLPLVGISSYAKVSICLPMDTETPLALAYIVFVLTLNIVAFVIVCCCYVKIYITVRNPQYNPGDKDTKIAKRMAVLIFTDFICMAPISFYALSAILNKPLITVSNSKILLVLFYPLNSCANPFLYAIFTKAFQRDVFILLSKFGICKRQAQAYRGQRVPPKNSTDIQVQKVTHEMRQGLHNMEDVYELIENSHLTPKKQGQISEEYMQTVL
Chain of Nuclear receptor subfamily 1 group I member 3 (Homo sapiens) (Q14994 whole entry, looked up): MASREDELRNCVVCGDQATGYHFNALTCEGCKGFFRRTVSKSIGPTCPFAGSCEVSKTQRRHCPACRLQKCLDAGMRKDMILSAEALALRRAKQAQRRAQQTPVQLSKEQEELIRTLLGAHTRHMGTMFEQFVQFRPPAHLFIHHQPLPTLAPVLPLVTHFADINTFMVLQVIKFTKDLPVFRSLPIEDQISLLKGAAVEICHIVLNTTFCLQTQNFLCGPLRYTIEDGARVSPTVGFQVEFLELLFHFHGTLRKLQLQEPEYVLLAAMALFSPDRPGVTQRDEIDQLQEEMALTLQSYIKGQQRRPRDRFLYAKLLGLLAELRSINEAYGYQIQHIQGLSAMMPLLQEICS

With `CN(C)CCc1ccc(O)cc1`, the Potency entry in test [1], in [2], in test [3], in test [4], in [5] and in [6] was “inactive” each time. The Potency result in [7], in [8], in [10], in [11], in [12] and in test [14] was “inactive” in each case. For the same molecule, the Potency result in [16], in [17] and in test [18] was “inactive” each time. Besides, the result in test [9] and in [13] was inactive. In addition, the activity change, positive = activation in test [15] was 5.13% [at 42.5 µM].

In the case of `CCCCOC(=O)[C@@H](C)Oc1ccc(Oc2ccc(C#N)cc2F)cc1`, the Potency entry in test [1], in test [2], in [3], in [4], in [5] and in [6] was “inactive” throughout. Also, the Potency result in test [7], in [8], in test [11], in test [12], in test [14] and in test [16] was “inactive” in each case. Also, the Potency result in test [17] and in test [18] was “inactive” throughout. Also, the result in test [9] and in test [13] was inactive. Moreover, the activity change, positive = activation in test [15] was -5.11%. Moreover, the Potency in [19] is 21.7 µM (active).

`C1CCC(C2CCCCC2)CC1`: the Potency result in test [1], in test [2], in [3], in test [4], in test [5] and in [6] was “inactive” throughout. Moreover, the Potency result in [7], in [8], in test [10], in test [12], in test [14] and in test [16] was “inactive” each time. In addition, the Potency entry in [18] is “inactive”. The molecule was called inactive in test [9]. Moreover, the Potency in test [11] was 21.9 µM (active). Also, the activity change, positive = activation in [15] is -6.98%.

With `COC(=O)C(c1ccccc1)C1CCCCN1` (stereo unspecified), the Potency result in [1], in test [2], in test [3], in test [4], in test [5] and in test [6] was “inactive” throughout. In addition, the Potency entry in test [7], in test [10], in test [11], in [12], in test [14] and in test [16] was “inactive” in each case. Further, the Potency entry in test [19], in test [17] and in [18] was “inactive” each time. In addition, the molecule was classed as inactive in [13].

Turning to `CN1CCC(N(Cc2ccccc2)c2ccccc2)CC1`, the Potency result in test [1], in test [2], in test [3], in test [4], in [5] and in test [6] was “inactive” in each case. The Potency entry in test [7], in test [11], in test [12], in test [14], in test [16] and in test [19] was “inactive” throughout. Moreover, the Potency result in test [17] and in test [18] was “inactive” each time. Moreover, the Potency in test [10] is 13.3 µM (active). Moreover, in [13], the outcome was inactive.

With `Cc1ncc2n1-c1ccc(Cl)cc1C(c1ccccc1F)=NC2`, the Potency entry in test [1], in test [2], in [3], in test [4], in test [5] and in test [6] was “inactive” each time. Besides, the Potency entry in test [7], in [8], in test [10], in [11], in [12] and in test [14] was “inactive” each time. The Potency entry in test [16], in test [17] and in test [18] was “inactive” in each case. In test [15], the activity change, positive = activation is 12.1% [at 42.5 µM].

`COC(=O)C1=CCCN(C)C1`: the Potency entry in test [1], in [2], in test [3], in test [4], in test [5] and in [7] was “inactive” each time. Besides, the Potency entry in [10], in test [11], in test [12], in [14], in test [16] and in test [19] was “inactive” each time. Further, the Potency entry in test [17] and in [18] was “inactive” each time.

Take `NC(=O)O`: the Potency result in [1], in test [2], in test [3], in [4], in test [5] and in [7] was “inactive” each time. Besides, the Potency result in [10], in test [11], in test [12], in test [14], in test [20] and in [16] was “inactive” in each case. For the same molecule, the Potency result in test [19], in test [17] and in test [18] was “inactive” throughout. The call in [13] was inactive. The activity change, positive = activation in [15] is -1.74%.
